Reference: PubChem BioAssay AID686971 (National Center for Advancing Translational Sciences (NCATS), 2013)
In all, about 360,000 compounds went through this assay and about 7,500 (2.1%) were called active. Roughly 8% stayed inconclusive and do not appear here. For the sample, actives were picked, then their nearest neighbours and some compounds at random. A number with no mark means an inactive call. Calls come from the whole dose curve; as a rule, active = well fitted cell-killing curve with a large enough effect; inconclusive = small, poorly fitted or top-dose-only effect, or effect the other way, or another doubt; inactive = no such curve, though single readings can be large or run the other way.

Assay: qHTS for induction of synthetic lethality in tumor cells producing 2HG: qHTS for the HT-1080-IDH1KD cell line;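 for activity, negative = toxicity: 0% = DMSO wells and -100% = cell-free medium wells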
Conditions: HT-1080 IDH1 knockdown viability, ATP luminescence, 48 h; series mostly up to 46.1 µM; activity, negative = toxicity: at the top concentration
How it was run: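 Assay cells: HT-1080 with IDH1 knockdown, 750 per well, RPMI/5% FBS. Exposure: 48 h at 37 °C following 2 h pre-incubation. Read: CellTiter-Glo luminescence; fitted concentration-response, curve class assigned.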
Potency is the fitted concentration of half-maximal effect.

SMILES | activity, negative = toxicity [%] | Potency
Cc1sc2nc(-c3ccccc3F)oc(=O)c2c1C | 0.555 | 
CC(C)N1C(=O)c2ccccc2NC(=O)C1C(=O)NCc1cccs1 (centres undefined) | 25.2 | 
CCc1nc(C)ccc1OCC(=O)N(CC)CC | 5.18 | 
Cc1cccc2nc(CSc3nc4[nH]ncc4c(=O)n3-c3cccc(Cl)c3)cc(=O)n12 | 2.66 | 
c1ccc2cc3[nH]c(CN4CCCCC4)nc3cc2c1 | -4.75 | 
O=C(c1ccc2c(=O)n(Cc3ccco3)c(=S)[nH]c2c1)N1CCCC1 | 10.2 | 
Cc1c(/C=N/N2C(=O)C3C4C=CC(C4)C3C2=O)c2ccccc2n1C (centres undefined) | -0.0518 | 
CCc1nc2c(OCc3ccccc3)cccn2c1N(C)C(=O)c1ccco1 | 6.84 | 
COc1ccc2c(c1)C(C)=CC(C)(C)N2C(=O)Nc1ccccc1 | 6.01 | 
COC(=O)[C@]12CCCCC=C1N(Cc1ccc(Cl)cc1Cl)C(=O)[C@H](CC(=O)NCc1cccc3ccccc13)C2 | -28.4 | 
O=C1NC[C@@H](CCCCN2CCN(CCc3ccc(O)cc3)C(=O)C2=O)N(CC2CCCCC2)C1=O | 3.65 | 
COCc1[nH]nc2c1C(C1C=CCCC1)C(C#N)=C(N)O2 (centres undefined) |  | 11.2 µM (active)
N#CCSc1ccccc1NC(=O)CN1C(=O)NC(CCc2ccccc2)C1=O (centres undefined) | -0.729 | 
CC1CC(NC(=S)N(C)C)CC(C)(C)C1 (centres undefined) | 3.3 | 
Cc1ccc(F)c(S(=O)(=O)NC(=O)C2(C)CCN2C(=O)c2ccco2)c1 (centres undefined) | 8.94 | 
COc1cccc(/C=N\NC(=O)C2=NNC(=O)C2C)c1O (centres undefined) |  | 25.9 µM (active)
COCCNC(=O)C1(C)CCCN(Cc2cccc(F)c2)C1 (centres undefined) | 9.99 | 
CCOC(=O)c1cnc(-n2nc(C)cc2C)nc1NNc1cc(C)nc(-c2ccccc2)n1 | -24.4 | 
CCN(CC)c1ccc(NC(=O)c2ccc(Cl)nc2)cc1 |  | 7.31 µM (active)
CC(=O)NN1C(=O)c2ccccc2NC1c1ccccc1 (centres undefined) | 5.4 | 
CSc1ccccc1C(=O)Nc1cccc(C(C)=O)c1 | -6.03 | 
OCCc1ccc(NCCc2ccco2)cc1 | 9.4 | 
CN(C)CCNC(=O)c1ccc(Cl)c2cc3ccccc3nc12 |  | 10.3 µM (active)
Clc1ccc(-c2cc(C3CCNCC3)[nH]n2)c(Cl)c1 |  | 23.1 µM (active)
CC[C@H]1CN2CCc3cc(OC)c(OC)cc3[C@@H]2C[C@@H]1C[C@H]1NCCc2cc(OC)c(OC)cc21 |  | 0.13 µM (active)
Nc1nc2cc(Cl)ccc2n1N | 8.14 | 
COc1ccccc1-n1c(SCC(=O)Nc2ccc(Cl)cc2)nc(O)c(Cc2ccccc2)c1=O | -24.8 | 
Cc1ccc(C)c(CN2CCC(CNC(=O)Nc3ccc(C)c(F)c3)CC2)c1 | -6.32 | 
CC[C@@H]1CC2=C(C(=O)OC(C)(C)O2)[C@@H](CC)O1 | -0.785 | 
